Measurements: PubChem BioAssay
A number with no mark means an inactive call. For some assays here: Measured potencies and affinities stand elsewhere. Active and inactive are the calls of the source. Unless noted, no rule for the calls is given here.

Legend:
[1] = antimalarial activity against Dd2 strain (AID 2302;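 active = growth inhibition above 50% at the single 2 µM test dose, taken to imply half-maximal potency below 2 µM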;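 also: 0% = DMSO untreated growth and 100% = chloroquine plus artemisinin killed control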); details: P. falciparum Dd2 in RBCs, LDH growth readout, 72 h; at 2 µM; hits give high values
[2] = human hepatoma cell viability loss – ATP luminescence, cytotoxicity control for P. falciparum antimalarial project, primary screen (AID 2303;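 active = inhibition above 50%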;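 also: 0% = DMSO wells and 100% = digitonin-killed cells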); details: HepG2 viability, 24-48 h, at 10 µM, hits give high values
[3] = target: L-lactate dehydrogenase (Plasmodium falciparum (isolate CDC / Honduras)) (UniProt Q27743); assay: PfLDH activity inhibition – cell lysate, 3D7 strain, counter-screen for P. falciparum growth inhibition project (AID 2304);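 also: 0% = vehicle and 100% = reference inhibitor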; details: P. falciparum 3D7 crude extract, LDH APAD/NBT absorbance; at 2 µM; hits give high values
Chain of L-lactate dehydrogenase (Plasmodium falciparum (isolate CDC / Honduras)) (Q27743 whole entry, looked up): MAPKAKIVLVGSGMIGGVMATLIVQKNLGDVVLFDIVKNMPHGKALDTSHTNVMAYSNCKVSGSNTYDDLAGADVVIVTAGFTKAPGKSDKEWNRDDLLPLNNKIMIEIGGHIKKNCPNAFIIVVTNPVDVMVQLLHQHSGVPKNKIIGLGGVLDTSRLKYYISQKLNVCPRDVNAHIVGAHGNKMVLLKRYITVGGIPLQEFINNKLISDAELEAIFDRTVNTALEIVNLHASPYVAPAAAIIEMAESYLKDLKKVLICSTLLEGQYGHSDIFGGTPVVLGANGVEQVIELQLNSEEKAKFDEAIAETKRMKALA

[4] = inhibition of 3D7 malaria parasite growth – strain 3D7 (AID 2306);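 also: 0% = DMSO wells and 100% = chloroquine plus artemisinin control wells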; details: P. falciparum 3D7 erythrocytic growth, LDH absorbance, 72 h; at 2 µM; hits give high values
[5] = target: Calcium-dependent protein kinase 1 (Plasmodium falciparum (isolate 3D7)) (UniProt P62344); assay: PfCDPK1 kinase inhibitors, biochemical, TCAMS library (AID 1159585; cut-off not given, nearly all actives have IC50 up to about 0.98 µM;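 also: inhibitors leave more ATP so luminescence rises with inhibition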); details: recombinant PfCDPK1, Kinase-Glo ATP depletion luminescence
Chain of Calcium-dependent protein kinase 1 (Plasmodium falciparum (isolate 3D7)) (P62344 whole entry, looked up): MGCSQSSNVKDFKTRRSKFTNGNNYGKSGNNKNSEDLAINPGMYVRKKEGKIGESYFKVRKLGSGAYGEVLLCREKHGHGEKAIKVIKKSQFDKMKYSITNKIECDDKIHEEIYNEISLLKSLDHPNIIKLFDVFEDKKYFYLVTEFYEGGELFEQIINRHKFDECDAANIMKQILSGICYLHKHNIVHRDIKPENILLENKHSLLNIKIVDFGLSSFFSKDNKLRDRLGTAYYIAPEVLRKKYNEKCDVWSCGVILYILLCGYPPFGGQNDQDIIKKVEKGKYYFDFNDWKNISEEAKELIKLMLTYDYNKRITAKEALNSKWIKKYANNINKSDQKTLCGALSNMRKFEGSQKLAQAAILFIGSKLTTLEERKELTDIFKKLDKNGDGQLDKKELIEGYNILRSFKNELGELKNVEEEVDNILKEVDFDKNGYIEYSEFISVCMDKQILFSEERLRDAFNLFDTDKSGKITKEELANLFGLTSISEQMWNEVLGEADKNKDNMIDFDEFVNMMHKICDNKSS

[6] = target: Plasmodium falciparum protein kinase 6 (PK6, PF3D7_1337100) (UniProt Q8IDW1); assay: PfPK6 kinase inhibitors, biochemical, TCAMS library (AID 1159586); details: recombinant PfPK6, Kinase-Glo ATP depletion luminescence
Chain of Plasmodium falciparum protein kinase 6 (PK6, PF3D7_1337100) (Q8IDW1 1-305): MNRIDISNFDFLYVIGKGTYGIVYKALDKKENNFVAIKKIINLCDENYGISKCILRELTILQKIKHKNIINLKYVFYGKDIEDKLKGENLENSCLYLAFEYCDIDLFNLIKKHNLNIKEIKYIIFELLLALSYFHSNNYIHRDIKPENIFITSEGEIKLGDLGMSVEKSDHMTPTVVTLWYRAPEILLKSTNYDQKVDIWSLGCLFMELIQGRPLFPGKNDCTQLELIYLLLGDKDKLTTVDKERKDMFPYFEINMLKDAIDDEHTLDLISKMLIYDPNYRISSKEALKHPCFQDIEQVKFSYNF

[7] = target: Protein kinase 7 (PK7), Plasmodium falciparum 3D7 (PF3D7_0213400) (UniProt Q7YTF7); assay: inhibition of Plasmodium PK7 catalytic activity – biochemical, TCAMS antimalarial set, Kinase-Glo luminescence (AID 1159587); details: recombinant PfPK7, Kinase-Glo ATP depletion luminescence
Chain of Protein kinase 7 (PK7), Plasmodium falciparum 3D7 (PF3D7_0213400) (Q7YTF7 1-343): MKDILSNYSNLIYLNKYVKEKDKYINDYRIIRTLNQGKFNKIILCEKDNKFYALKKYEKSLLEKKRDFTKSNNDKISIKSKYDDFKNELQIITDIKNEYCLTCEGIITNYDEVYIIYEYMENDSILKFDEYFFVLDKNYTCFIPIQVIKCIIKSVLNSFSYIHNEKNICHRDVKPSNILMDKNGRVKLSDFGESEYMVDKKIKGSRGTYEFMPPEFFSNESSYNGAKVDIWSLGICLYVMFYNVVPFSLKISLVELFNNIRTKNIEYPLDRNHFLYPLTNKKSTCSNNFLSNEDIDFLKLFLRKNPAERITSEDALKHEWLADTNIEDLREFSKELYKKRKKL

[8] = target: Calcium-dependent protein kinase 4 (Plasmodium falciparum (isolate 3D7)) (UniProt Q8IBS5); assay: PfCDPK4 kinase inhibitors, biochemical, TCAMS library (AID 1159588; cut-off not given, nearly all actives have IC50 up to about 0.91 µM); details: recombinant PfCDPK4, Kinase-Glo ATP depletion luminescence
Chain of Calcium-dependent protein kinase 4 (Plasmodium falciparum (isolate 3D7)) (Q8IBS5 whole entry, looked up): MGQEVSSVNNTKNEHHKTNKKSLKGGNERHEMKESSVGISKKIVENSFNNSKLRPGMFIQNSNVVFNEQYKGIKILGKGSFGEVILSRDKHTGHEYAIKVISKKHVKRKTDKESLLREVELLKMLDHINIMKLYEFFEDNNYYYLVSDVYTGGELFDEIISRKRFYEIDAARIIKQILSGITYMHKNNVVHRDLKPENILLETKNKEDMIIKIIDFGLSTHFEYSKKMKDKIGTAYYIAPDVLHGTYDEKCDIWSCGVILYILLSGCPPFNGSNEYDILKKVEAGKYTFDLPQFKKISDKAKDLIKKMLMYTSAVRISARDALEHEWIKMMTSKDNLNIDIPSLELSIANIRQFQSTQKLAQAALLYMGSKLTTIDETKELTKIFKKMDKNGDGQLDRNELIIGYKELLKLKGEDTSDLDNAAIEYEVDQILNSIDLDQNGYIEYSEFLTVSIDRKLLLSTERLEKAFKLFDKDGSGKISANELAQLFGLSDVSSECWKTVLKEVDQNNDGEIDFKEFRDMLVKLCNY

SMILES | growth inhibition [1] | inhibition [2] | inhibition [3] | growth inhibition [4] | outcome [5] | outcome [6] | outcome [7] | outcome [8]
CN(CC(=O)Nc1cc(C(F)(F)F)ccc1-n1cncn1)Cc1ccc2ccccc2c1 | 99% (active) | 18% | 3% | 98% (active) | inactive | inactive | inactive | inactive
COc1ccc(CCN(C)CCOc2ccc(NC(=O)c3ccc([N+](=O)[O-])c4c(=O)c5ccccc5[nH]c34)cc2)cc1OC | 25% | 38% | -2% | 91% (active) | inactive | inactive | inactive | inactive
Cn1cccc1C(=O)C(=O)Nc1cccc(-c2ccc(-c3nc4ccc(C(F)(F)F)cc4[nH]3)cc2)c1 | 27% | 62% (active) | -7% | 94% (active) | inactive | inactive | inactive | inactive
COc1cccc(NC(=O)COc2ccc(C(=O)Nc3nc4ccccc4[nH]3)cc2)c1 | 29% | 19% | 0% | 99% (active) | inactive | inactive | inactive | inactive
Cc1noc(C)c1-c1cccc(CNCc2ccc(-c3cccc(-c4nc5c(C)cccc5[nH]4)c3)cc2)c1 | 94% (active) | 24% | 7% | 101% (active) | inactive | inactive | inactive | inactive
Cc1cc(NN=Cc2cccc(F)c2)c2cc(F)ccc2n1 | 99% (active) | 7% | -1% | 101% (active) | inactive | inactive | inactive | inactive
Cc1cnccc1/C=C/c1cccc(OCCCN2CCc3ccc(S(C)(=O)=O)cc3CC2)c1 | 72% (active) | 1% | 1% | 92% (active) | inactive | inactive | inactive | inactive
CCCCCC(C)C(C)c1cc(OC(N)=O)c2c(c1)OC(C)(C)C=C2c1ccncc1 (stereo not given) | -1% | 81% (active) | 0% | 96% (active) | inactive | inactive | inactive | inactive
CCOCCCNc1ncc(-c2ccsc2)c(-c2nc(C)cs2)n1 | 83% (active) | 0% | 1% | 89% (active) | inactive | inactive | inactive | inactive
COc1ccc(CCN(C)CCCN2CCC(NC(=O)c3cccc4c(=O)c5ccccc5[nH]c34)CC2)cc1OC | 72% (active) | 19% | 2% | 99% (active) | inactive | inactive | inactive | inactive
O=C(Nc1cccnc1)c1cc(-c2cccnc2)nc2ccc(Br)cc12 | 60% (active) | 9% | 1% | 99% (active) | inactive | inactive | inactive | inactive
CCN(C)c1cc(C(=O)N[C@@H](Cc2ccccc2)[C@H](O)CNC(C)(C)c2cccc(OC)c2)cc(N2CCCC2=O)c1 | 81% (active) | -1% | 1% | 100% (active) | inactive | inactive | inactive | inactive
NC1=NC(C=Cc2ccccc2)N(OCCCCCCON2C(N)=NC(N)=NC2C=Cc2ccccc2)C(N)=N1 (stereo not given) | 94% (active) | 17% | 3% | 97% (active) | inactive | inactive | inactive | inactive
COc1cccc(Nc2nc(C)cc(NC3CCCC3)n2)c1 | 79% (active) | 41% | 1% | 101% (active) | inactive | inactive | inactive | inactive
CC(CN)OCn1cnc2c(N)ncnc21 (stereo not given) | 3% | 17% | 4% | 95% (active) | inactive | inactive | inactive | inactive
Cn1cncc1-c1ccc2ncnc(Nc3ccc4c(cnn4Cc4ccccc4)c3)c2c1 | 99% (active) | 1% | -3% | 100% (active) | inactive | inactive | inactive | inactive
COc1ccc(OC)c2c1C[C@@H]1NC[C@H]2c2c(OC)ccc(OC)c21 | 3% | 2% | 1% | 99% (active) | inactive | inactive | inactive | inactive
Cc1cccc2[nH]c(-c3cccc(-c4cccc(NC(=O)Nc5ccsc5)c4)c3)nc12 | 41% | 15% | -3% | 102% (active) | inactive | inactive | inactive | inactive
COc1cc(-n2cnc3cc(-c4ccc(Cl)cc4)sc3c2=O)ccc1OCCN1CCC(c2cccc(NC(C)=O)c2)CC1 | 80% (active) | 61% (active) | -4% | 99% (active) | inactive | inactive | inactive | inactive
CCN(CC)CCn1c(=N)n(CC(O)c2ccc(Cl)c(Cl)c2)c2ccccc21 (stereo not given) | 88% (active) | 35% | 6% | 99% (active) | inactive | inactive | inactive | inactive

SMILES | growth inhibition [1] | inhibition [2] | inhibition [3] | growth inhibition [4] | outcome [5] | outcome [6] | outcome [7] | outcome [8]
CN1CCN(c2nsc3ccc(-c4ccc(OCCN5CCCC5)cc4)cc23)CC1 | 99% (active) | 57% (active) | 6% | 102% (active) | inactive | inactive | inactive | inactive
O=C(NCC1CN(Cc2ccc(N3CCCC3)o2)CCCO1)c1ccc2c(c1)OCO2 (stereo not given) | 70% (active) | -3% | -1% | 83% (active) | inactive | inactive | inactive | inactive
COc1ccc(-c2cc(-c3nc4ccc(C(=O)N5CCOCC5)cc4[nH]3)c(=O)n(C)c2)cc1OC | 95% (active) | 6% | 4% | 93% (active) | inactive | inactive | inactive | inactive
CC(=O)Nc1cccc(C(=O)Nc2cccc(-c3csc(-c4nc5ccccc5[nH]4)c3)c2)c1 | 97% (active) | 39% | 1% | 96% (active) | inactive | inactive | inactive | inactive
COc1cc(C2CCN(CCCCNC(=O)c3ccc(NC(=O)c4cc(C(F)(F)F)cc(C(F)(F)F)c4)cc3)CC2)ccc1OC(C)C | 100% (active) | 21% | 4% | 100% (active) | inactive | inactive | inactive | inactive
COc1ccccc1NS(=O)(=O)c1cc(C(=O)Nc2ccc(N3CCOCC3)c(S(=O)(=O)Nc3ccccc3Cl)c2)ccc1Cl | 25% | -3% | -2% | 97% (active) | inactive | inactive | inactive | inactive
COc1ccc(NC(=O)CCNc2cc(C)nc(NCCOc3ccccc3)n2)cc1 | 2% | 0% | -1% | 96% (active) | inactive | inactive | inactive | inactive
COCCn1c(C)cc(C(=O)CN2C(=O)NC(C)(c3ccc(C(C)(C)C)cc3)C2=O)c1C (stereo not given) | 96% (active) | 7% | 1% | 97% (active) | inactive | inactive | inactive | inactive
COCCCn1c(=N)c(C(=O)NCCc2ccc(OC)cc2)cc2c(=O)n3cccc(C)c3nc21 | 33% | 18% | -1% | 95% (active) | inactive | inactive | inactive | inactive
COc1cc(NC2CCCC(NCc3cn(S(=O)(=O)c4ccccc4)c4ccccc34)C2)nc2ccccc12 (stereo not given) | 61% (active) | 4% | 2% | 100% (active) | inactive | inactive | inactive | inactive
CC(CC(=O)NCC1(c2ccc(F)cc2Cl)CCOCC1)C(=O)c1ccc(Cl)cc1 (stereo not given) | 91% (active) | 6% | 2% | 99% (active) | inactive | inactive | inactive | inactive
CC(CN1CCN(C)CC1)C(=O)Nc1cccc(-c2ccc(-c3nc4ccc(F)cc4[nH]3)cc2)c1 (stereo not given) | 98% (active) | 10% | 1% | 101% (active) | inactive | inactive | inactive | inactive
Cc1ccc2nc(C)cc(NN=Cc3ccc(Cl)cc3)c2c1 | 35% | -9% | 6% | 102% (active) | inactive | inactive | inactive | inactive
C=CCn1c(=N)c(C(=O)NCc2ccc(F)cc2)cc2c(=O)n3cccc(C)c3nc21 | 11% | 16% | -2% | 92% (active) | inactive | inactive | inactive | inactive
Cc1cccc(C)c1OC(=O)CSc1nnc(-c2ccccc2O)o1 | -2% | 11% | 0% | 97% (active) | inactive | inactive | inactive | inactive
CN1CCN(Cc2ccc(-c3ccc4c(Nc5cc(O)c(F)cc5Cl)ccnc4c3)o2)CC1 | 99% (active) | 27% | 3% | 101% (active) | inactive | inactive | inactive | inactive
O=C(Cc1ccsc1)NCC(c1ccccc1Cl)c1c[nH]c2ccccc12 (stereo not given) | 71% (active) | 0% | -1% | 86% (active) | inactive | inactive | inactive | inactive
CC(C)NCc1ccc(-c2cccc(NC(=O)c3ccc(C#N)cc3)c2)cc1 | 19% | 8% | 4% | 100% (active) | inactive | inactive | inactive | inactive
CN(C)Cc1ccc(CN2CCN(CCOc3ccc(-c4ccc(Cl)cc4)cc3)CC2)o1 | 21% | 75% (active) | -1% | 90% (active) | inactive | inactive | inactive | inactive
Cc1ccc(NC(C)C(=O)Nc2ccccc2)cc1S(=O)(=O)N1CCCCCC1 (stereo not given) | 97% (active) | 12% | -4% | 99% (active) | inactive | inactive | inactive | inactive
